HCV inhibitor – inhibitors of hepatitis C virus infection | Huh7.5.1 HCVcc-Cre infection, luciferase reporter, 44 h | Potency, µM (titrated, usually from 41.8 µM), for the others: at the highest dose activity change, negative = inhibition, most hits filed as inhibitors | 3.4% of 340,000 active | AID 651820; note: potency is the fitted concentration of half-maximal effect
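Cells (1,000/well) were plated 4 h before compound, then infected with HCVcc-Cre virus (~0.5 moi). After 44 h further culture, infection was read as luciferase luminescence following a 15 min substrate incubation at room temperature.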
Pf growth 96h – P. falciparum growth inhibition at 96 hour, primary screen for plastid delayed-death inhibitors | 6.9% of 320,000 active | Potency, µM (series often up to 28.7 µM), for inactives: at the highest dose activity change, negative = inhibition, most hits filed as inhibitors | P. falciparum luciferase reporter growth, 96 h | AID 504834; note: potency is the fitted concentration of half-maximal effect
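Two parasite generations (96 h, 37 C, 5% CO2) of compound exposure in infected erythrocytes (0.05% parasitemia, 2% hematocrit). Luciferase-reporter P. falciparum; decreased luminescence indicates inhibited growth, aimed at apicoplast-acting delayed death.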
Pf growth 48h – P. falciparum growth inhibition at 48 hours (one generation); Potency, µM (titrated, usually from 28.7 µM), without a hit: at the top dose activity change, negative = inhibition, actives largely listed as inhibitors; 5.9% of 310,000 active; P. falciparum luciferase growth in erythrocytes, 48 h; note: potency is the fitted concentration of half-maximal effect
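Firefly luciferase activity from engineered P. falciparum reports growth; inhibitors lower the luminescent signal. Cultures contained 2% hematocrit erythrocytes at 0.1% final parasitemia.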
HCMV inh – blocks human cytomegalovirus replication. HFF cells, HCMV-luciferase reporter, 72 h; hits give low values. activity change, negative = inhibition, % at 57.5 µM. 4.5% of 410,000 active. AID 1259415; in the data active = activity change below about -60%; inconclusive = no clear call, values can overlap the other calls; inactive = above about -39%
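Luciferase read-out from HCMV-luciferase-infected HFFs (MOI 1 PFU/cell) 72 h post infection at 37C; compounds added after 16 h cell attachment; activity normalized between buffer-only basal and Salinomycin (10uM) inhibitor controls.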
An asterisk follows results filed as active; u = inconclusive; x = no result given; ! = repeats disagree; [ ] = dose if it differs, or a comment. Only some compounds are listed: those with a hit (about 13% of all), similar ones and a draw of the others. Unless noted, calls come from the whole dose curve; as a rule, active = well fitted inhibition curve with a large enough effect; inconclusive = small, poorly fitted or top-dose-only effect, or another doubt; inactive = no such curve, though single readings can be large or run the other way. % is set by controls: 0 for no effect and ±100 for the full control effect.

SMILES | HCV inhibitor | Pf growth 96h | Pf growth 48h | HCMV inh
CNc1cc(N2CCCC2)ccc1[N+](=O)[O-] | 25µM* | -2% | 25% | 10
Cn1nnnc1N=N/C(=N/Nc1ccccc1)c1ccccc1 | 4µM* | u | u | -86*
COCCN1C(=O)c2oc3ccc(C)cc3c(=O)c2C12C(=O)N(C)c1ccccc12 (centres undefined) | x | x | x | -2
COc1ccc(-c2nc3ccc(NS(=O)(=O)c4ccc(Cl)cc4)cc3o2)cc1 | x | x | x | -4
O=C(CCn1nc(-c2ccc(Cl)cc2)c2ccccc2c1=O)Nc1ccc(OC(F)(F)F)cc1 | x | x | x | -9
O=C(C1CCN(S(=O)(=O)c2cccc3nsnc23)CC1)N1CCN(c2ccccc2F)CC1 | -5% | 2.6µM* | -3% | -26
CC(=O)Nc1cccc(C(=O)NCc2ccc3c(c2)CCN3C(=O)c2ccc(F)cc2)c1 | x | x | x | 2
COCCCN1C(=O)c2[nH]nc(-c3ccccc3O)c2C1c1cccc(Cl)c1 (centres undefined) | u | 7.4µM* | 9.3µM* | -6
O=C1NC[C@H](Cc2ccc(O)cc2)N(CCc2cccc(F)c2)C1=O | x | x | x | 11
C#Cc1ccc([C@@H]2C=C(C(=O)N3CCN(Cc4ccc5c(c4)OCO5)CC3)O[C@H](OCC)[C@H]2CCCO)cc1 | u | -20% | -79% | -34
CC1CCCN(S(=O)(=O)c2ccc(C(=O)Nc3nnc(-c4ccccc4Cl)o3)cc2)C1 (centres undefined) | -9% | u | u | -98*
COc1ccc(C(=O)Nc2nc3ccccc3[nH]2)cc1 | -13% | -85% | -59% | -33
O=C1OC(N2C(=O)CC[C@H]2C(=O)Nc2ccc3c(c2)OCO3)c2ccccc21 (some centres undefined) | 0.89µM* | 66% | 8% | -15
COc1ccccc1C(=O)N1CCN(c2nc3cc(C)c(C)cc3cc2C#N)CC1 | u | 10µM* | u | u
Cn1cccc1-c1nc2ccc(NC(=O)c3cccs3)cc2[nH]1 | u | 12µM* | 1% | 10
Cc1ccc(NC(=O)c2ccco2)c(NC(=O)Cc2cccs2)c1 | 4% | x | 12% | -3
CCCCCc1ccc(OCCOCCn2c[n+](C)c3ccccc32)c(CCCCC)c1 | 10µM* | -20%[1.15 µM] | 2.9µM* | x
O=C(CN1C(=O)C2(SCC(=O)N2c2cccc(F)c2)c2ccccc21)NCCc1ccccc1 (centres undefined) | x | x | x | -107*
C=C(C)Cn1c(=O)c2c(nc3n2CCN3c2ccc(F)cc2)n(C)c1=O | x | x | x | -29
CCS(=O)(=O)c1ncc(Cl)c(C(=O)Nc2ccccc2)n1 | x | x | x | -103*
CC(C)(C)c1csc(NC(=O)Cc2ccc(S(=O)(=O)N3CCOCC3)s2)n1 | u | 10µM* | u | u
COc1ccc(-c2cc(C)nc3c(-c4ccc(OC)c(OC)c4)c(C)nn23)cc1 | x | x | x | -34
CO[C@H]1/C=C/O[C@@]2(C)Oc3c(C)c(O)c4c(O)c(c(/C=N\N5CCN(C6CCCC6)CC5)c(O)c4c3C2=O)NC(=O)/C(C)=C\C=C\[C@H](C)[C@H](O)[C@@H](C)[C@@H](O)[C@@H](C)[C@H](OC(C)=O)[C@@H]1C | x | -7% | -98% | x
Cc1ccc(NC(=O)CSc2nnc(C)c(=O)[nH]2)cc1 | x | x | x | -7
Cc1ccc(S(=O)(=O)N2CCN(c3ccc([N+](=O)[O-])c(NCCN4CCOCC4)c3)CC2)cc1 | -27% | 0% | u | -16
SMILES | HCV inhibitor | Pf growth 96h | Pf growth 48h | HCMV inh
CC12Nc3ccccc3C(=O)N1Cc1cnnn1-c1cc3c(cc12)OCO3 (centres undefined) | x | x | x | -3
O=[N+]([O-])c1ccc(C2CCCC/C2=N/OCc2ccccc2F)c([N+](=O)[O-])c1 (centres undefined) | u | u | u | 2
COc1ccc(C(=O)NCC(=O)OCc2cc(=O)n3nc(C4CCCCC4)sc3n2)cc1 | x | x | x | 11
O=C1C(=O)N(C2CCN(S(=O)(=O)c3ccccc3)CC2)CCN1Cc1ccccc1 | x | x | x | 5
Cn1c2ccccc2c2cc(C(=O)OCC(=O)N3CC(=O)Nc4ccccc43)sc21 | -42% | 2% | 4.1µM* | 3
COc1ccc(CCN2C(=O)CN(C3CCC(C)CC3)C(=O)C2c2ccc(OC(C)C)c(OC)c2)cc1OC (centres undefined) | x | x | x | 0
CCOc1ccc(CCNC(=O)c2cn(CC)c3ccc(S(=O)(=O)N4CCc5ccccc5C4)cc3c2=O)cc1OCC | x | x | x | -5
COc1ccccc1CCNC(=O)C(=O)NCC(c1ccc2c(c1)OCO2)N1CCOCC1 (centres undefined) | x | x | x | 36
CCCN1CCN(CCCNC(=O)c2cc3c(=O)[nH]c4ccccc4c3s2)CC1 | u | 421% | u | 26
CCOC(=O)c1cccc(NC(=O)c2cc3c(=O)n(Cc4cccnc4)ccc3nc2C)c1 | x | x | x | -9
COc1ccc(NC(=O)N(CCN2CCCC2)Cc2cc3cc(OC)c(OC)cc3[nH]c2=O)cc1 | -18% | u | 9.3µM* | 8
CCOC(=O)c1ccc(NC(=O)CC(C)n2nc(C)cc2C)cc1 (centres undefined) | x | x | x | -12
Cc1c(F)cccc1NS(=O)(=O)c1cccs1 | x | x | x | -3
Nc1nc(NCCCN2CCOCC2)nc(Nc2cccc(Cl)c2)c1[N+](=O)[O-] | u | u | 5.9µM* | u
CN(c1ccccc1)c1ncccn1 | 16% | x | x | 7
CC(=O)c1c(C)[nH]c(C(=O)COc2cc(C)ccc2C(C)C)c1C | 5.6µM* | 4.7µM* | x | u
Cc1ccccc1OCC(=O)Nc1ccc(OCc2cc(=O)n3ccsc3n2)cc1 | x | x | x | 3
Cc1ccc(CN(C(=O)c2ccco2)C2CCS(=O)(=O)C2)cc1 (centres undefined) | -1% | -17% | -3% | -4
COc1ccc2oc(-c3ccc(C)c(NC(=O)c4cccnc4)c3)nc2c1 | x | x | x | 17
COc1ccc(C(C(=O)NC2CCCC2)N(Cc2cccnc2)C(=O)c2snc(C(N)=O)c2N)cc1 (centres undefined) | -19% | 13µM* | 12µM* | 34
COCCNc1ccc([N+](=O)[O-])cc1C(=O)NC1CCCc2ccccc21 (centres undefined) | 13µM* | u | u | 35
CCOc1nc(SCCOc2ccc(Cl)cc2Cl)nc(N(C)C)n1 | u | -29% | u | -16
COc1ccc(Cl)cc1Nc1nc(-c2sc(NC(=O)CC(C)C)nc2C)cs1 | 11µM* | 9.3µM* | 10µM* | -2
CSCCC(NC(=O)c1ccccc1Cl)C(=O)NCC(c1ccco1)N1CCCCC1 (centres undefined) | -4% | 7.4µM* | 15µM* | -34
CCN(CC)CCOC(=O)c1ccc(Cl)cc1 | 14% | u | x | -16
OCCC1CN(Cc2cccnc2)CCN1CCc1ccccc1 (centres undefined) | 1% | 9.3µM* | -11% | -32
CC(C)CNC(=O)C1CCN(c2ccc(S(=O)(=O)N3CCOCC3)cc2)CC1 | 26% | x | 7.4µM* | -16
COc1ccc(C(CC(=O)N2CCOCC2)c2c(OC)cc(OC)c3c(-c4ccccc4)cc(=O)oc23)cc1 (centres undefined) | u | u | 10µM* | u
O=S(=O)(Nc1ccc(N=Nc2ccc(O)c3ccccc23)cc1)c1ccccc1 | u | 5.2µM* | 2.3µM* | -19
